# Experimental data as given in the supplement of paper PMC8728848.
# The full list was thinned out, with the strongest signals kept by preference.
# B1: LlpA (Burkholderia cenocepacia) (protein)
# chain: MGSSHHHHHHSSGLVPRGSHKILGSNETLSAGNVVYSDNGQYHLAMQTDGNLVVYGPTGAVWQSQTSGSGGNRAVMQGDGNLVIYRADNTAAWSSKTAHPGAFLAVQDDGNVVIYWPRPAWASNTSDPATQQSAESKYLASGSTMSAGQTVTVAQYMLVFQADGNLVLYKNGGNPIWSTGTQGKGATYAVMQSDGNFVIYAGSTALWSTKTNGANGAQLVLQSDGNLVIYAPTAAWSTKFGLVTAPTSTSTSNNGPGSGICVGVCPPHPLNGNPFSPVGVGTTGLGFPTPGYPGAAF
# Experiments:
# Experiment in all cases: glycan array binding signal (z-score within array); higher = stronger binding
# Conditions in all cases: glycan notation: IUPAC condensed, linker removed
# [1] = target: Gal6S(b1-3)GlcNAc6S
# How it was run: (§1)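 Glycan array data came from 3228 arrays in the Consortium for Functional Glycomics database, and only arrays with an available protein sequence were kept. Glycan names were put into IUPAC-condensed notation, and columns mapping to the same glycan were averaged. The binding signal is a within-array Z-score, averaged across arrays of one protein sequence run at different concentrations or buffers and across linkers. A negative Z-score can be read as non-binding.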
# [2] = target: GalNAc(a1-3)GalNAc(b1-3)Gal(a1-4)Gal(b1-4)GlcNAc
# How it was run: as §1
# [3] = target: Glc(a1-6)Glc(a1-6)Glc(a1-6)Glc
# How it was run: as §1
# [4] = target: GlcNAc(b1-2)Man(a1-3)[GlcNAc(b1-4)][GlcNAc(b1-2)Man(a1-6)]Man(b1-4)GlcNAc(b1-4)GlcNAc
# How it was run: as §1
# [5] = target: GlcNAc(b1-2)Man(a1-3)[GlcNAc(b1-4)][GlcNAc(b1-2)Man(a1-6)]Man(b1-4)GlcNAc(b1-4)[Fuc(a1-6)]GlcNAc
# How it was run: as §1
# [6] = target: GlcNAc(b1-2)[GlcNAc(b1-4)]Man(a1-3)[GlcNAc(b1-4)][GlcNAc(b1-2)[GlcNAc(b1-6)]Man(a1-6)]Man(b1-4)GlcNAc(b1-4)GlcNAc
# How it was run: as §1
# [7] = target: GlcNAc(b1-3)Gal(b1-3)GalNAc
# How it was run: as §1
# [8] = target: GlcNAc(b1-3)Gal(b1-4)GlcNAc
# How it was run: as §1
# [9] = target: GlcNAc(b1-3)Gal(b1-4)GlcNAc(b1-3)Gal(b1-4)GlcNAc(b1-2)[GlcNAc(b1-3)Gal(b1-4)GlcNAc(b1-3)Gal(b1-4)GlcNAc(b1-6)]Man(a1-6)[GlcNAc(b1-3)Gal(b1-4)GlcNAc(b1-3)Gal(b1-4)GlcNAc(b1-2)Man(a1-3)]Man(b1-4)GlcNAc(b1-4)[Fuc(a1-6)]GlcNAc
# How it was run: as §1
# [10] = target: GlcNAc(b1-3)Gal(b1-4)GlcNAc(b1-3)Gal(b1-4)GlcNAc(b1-3)Gal(b1-4)GlcNAc(b1-2)[GlcNAc(b1-3)Gal(b1-4)GlcNAc(b1-3)Gal(b1-4)GlcNAc(b1-3)Gal(b1-4)GlcNAc(b1-6)]Man(a1-6)[GlcNAc(b1-3)Gal(b1-4)GlcNAc(b1-3)Gal(b1-4)GlcNAc(b1-3)Gal(b1-4)GlcNAc(b1-2)Man(a1-3)]Man(b1-4)GlcNAc(b1-4)[Fuc(a1-6)]GlcNAc
# How it was run: as §1
# [11] = target: GlcNAc(b1-3)Gal(b1-4)GlcNAc(b1-3)Gal(b1-4)GlcNAc(b1-3)Gal(b1-4)GlcNAc(b1-3)Gal(b1-4)GlcNAc(b1-2)Man(a1-3)[GlcNAc(b1-3)Gal(b1-4)GlcNAc(b1-3)Gal(b1-4)GlcNAc(b1-3)Gal(b1-4)GlcNAc(b1-3)Gal(b1-4)GlcNAc(b1-2)Man(a1-6)]Man(b1-4)GlcNAc(b1-4)GlcNAc
# How it was run: as §1
# [12] = target: GlcNAc(b1-3)Gal(b1-4)GlcNAc(b1-3)Gal(b1-4)GlcNAc(b1-3)Gal(b1-4)GlcNAc(b1-3)Gal(b1-4)GlcNAc(b1-2)[GlcNAc(b1-3)Gal(b1-4)GlcNAc(b1-3)Gal(b1-4)GlcNAc(b1-3)Gal(b1-4)GlcNAc(b1-3)Gal(b1-4)GlcNAc(b1-6)]Man(a1-6)[GlcNAc(b1-3)Gal(b1-4)GlcNAc(b1-3)Gal(b1-4)GlcNAc(b1-3)Gal(b1-4)GlcNAc(b1-3)Gal(b1-4)GlcNAc(b1-2)Man(a1-3)]Man(b1-4)GlcNAc(b1-4)[Fuc(a1-6)]GlcNAc
# How it was run: as §1
# [13] = target: GlcNAc(b1-3)[GlcNAc(b1-6)]GalNAc
# How it was run: as §1
# [14] = target: Man(a1-2)Man(a1-2)Man(a1-6)[Man(a1-3)]Man
# How it was run: as §1
# [15] = target: Man(a1-2)Man(a1-3)[Man(a1-2)Man(a1-6)]Man(a1-6)[Man(a1-2)Man(a1-2)Man(a1-3)]Man
# How it was run: as §1
# [16] = target: Man(a1-3)[Man(a1-6)]Man(b1-4)GlcNAc(b1-4)GlcNAc
# How it was run: as §1
# [17] = target: Neu5Ac(a2-3)Gal(b1-3)GlcNAc(b1-2)[Neu5Ac(a2-3)Gal(b1-3)GlcNAc(b1-4)]Man(a1-6)[Neu5Ac(a2-3)Gal(b1-3)GlcNAc(b1-2)Man(a1-3)]Man(b1-4)GlcNAc(b1-4)GlcNAc
# How it was run: as §1
# [18] = target: Neu5Ac(a2-3)Gal(b1-4)[Fuc(a1-3)]GlcNAc
# How it was run: as §1
# [19] = target: Neu5Ac(a2-3)GalNAc(b1-4)GlcNAc
# How it was run: as §1
# [20] = target: Neu5Ac(a2-3)[GalNAc(b1-4)]Gal(b1-4)GlcNAc
# How it was run: as §1
# [21] = target: Neu5Ac(a2-6)Gal(b1-3)GlcNAc(b1-3)[Gal(b1-4)GlcNAc(b1-6)]Gal(b1-4)Glc
# How it was run: as §1
# [22] = target: Neu5Ac(a2-6)Gal(b1-4)GlcNAc
# How it was run: as §1
# [23] = target: Neu5Ac(a2-6)Gal(b1-4)GlcNAc(b1-2)Man(a1-3)[Man(a1-6)]Man(b1-4)GlcNAc(b1-4)GlcNAc
# How it was run: as §1
# [24] = target: Neu5Ac(a2-6)Gal(b1-4)GlcNAc(b1-3)Gal(b1-4)GlcNAc(b1-3)Gal(b1-4)GlcNAc(b1-2)Man(a1-3)[Neu5Ac(a2-6)Gal(b1-4)GlcNAc(b1-3)Gal(b1-4)GlcNAc(b1-3)Gal(b1-4)GlcNAc(b1-2)Man(a1-6)]GalNAc
# How it was run: as §1
# [25] = target: Neu5Ac(a2-6)Gal(b1-4)GlcNAc(b1-6)[Gal(b1-3)GlcNAc(b1-3)]Gal(b1-4)Glc
# How it was run: as §1
# [26] = target: Neu5Ac(a2-6)GalNAc(b1-4)GlcNAc6S
# How it was run: as §1
# [27] = target: Neu5Ac(b2-6)GalNAc
# How it was run: as §1
# [28] = target: Neu5Gc(a2-3)Gal(b1-4)GlcNAc
# How it was run: as §1
binder,measurement,setting,value
B1,glycan array binding signal (z-score),[1],-0.227
same,glycan array binding signal (z-score),[2],-0.419
same,glycan array binding signal (z-score),[3],0.011
same,glycan array binding signal (z-score),[4],0.686
same,glycan array binding signal (z-score),[5],-0.623
same,glycan array binding signal (z-score),[6],-0.839
same,glycan array binding signal (z-score),[7],0.088
same,glycan array binding signal (z-score),[8],-0.175
same,glycan array binding signal (z-score),[9],1.97
same,glycan array binding signal (z-score),[10],2.12
same,glycan array binding signal (z-score),[11],1.56
same,glycan array binding signal (z-score),[12],1.97
same,glycan array binding signal (z-score),[13],0.522
same,glycan array binding signal (z-score),[14],-0.239
same,glycan array binding signal (z-score),[15],0.07
same,glycan array binding signal (z-score),[16],-0.516
same,glycan array binding signal (z-score),[17],0.118
same,glycan array binding signal (z-score),[18],-0.785
same,glycan array binding signal (z-score),[19],-0.208
same,glycan array binding signal (z-score),[20],-0.447
same,glycan array binding signal (z-score),[21],-0.697
same,glycan array binding signal (z-score),[22],-0.538
same,glycan array binding signal (z-score),[23],0.308
same,glycan array binding signal (z-score),[24],1.99
same,glycan array binding signal (z-score),[25],0.132
same,glycan array binding signal (z-score),[26],0.676
same,glycan array binding signal (z-score),[27],-0.883
same,glycan array binding signal (z-score),[28],-0.079
